Source: PubChem BioAssay
Pf growth 48h = P. falciparum growth inhibition at 48 hours (one generation); AID 504832; P. falciparum luciferase growth in erythrocytes, 48 h; Potency, µM (series often up to 28.7 µM), for the others: at the top dose activity change, negative = inhibition, usual class: inhibitors; 310,000 tested, 5.9% active; also: % is scaled to controls: 0 for no effect and ±100 for the full control effect
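Firefly luciferase activity from engineered P. falciparum reports growth; inhibitors lower the luminescent signal. Cultures contained 2% hematocrit erythrocytes at 0.1% final parasitemia.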
SARS PLP yeast = inhibitors of SARS-CoV papain-like protease in yeast. S. cerevisiae expressing SARS-CoV PLpro, growth rescue. Potency, µM (highest dose often 32.9 µM), inactives show top-dose activity, positive = growth rescue, hits mostly activators. 330,000 tested, 0.19% active; calls by dose curve; also: 0% is about no effect; nearly all actives have a fitted effect of over 55% in size
AMA1 RON2 block = disrupts binding of P. falciparum AMA1 to RON2; Potency, µM (highest dose often 58.2 µM), for inactives: top-dose activity change, negative = inhibition, usual class: inhibitors; AID 720542; 360,000 tested, 0.2% active; AlphaScreen AMA1-biotinylated RON2 peptide binding;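 also: 0% = vehicle wells and -100% = peptide control; nearly all actives have a fitted effect of over 45% in size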
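AMA1 (3D7) with his tag at 25 nM final met compounds first, then biotinylated RON2 peptide at 25 nM; detection used donor plus acceptor beads, 10 µg/mL apiece, read by AlphaScreen after 30 min at room temperature.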
Pf growth 96h = P. falciparum growth inhibition at 96 hour, primary screen for plastid delayed-death inhibitors | P. falciparum luciferase reporter growth, 96 h | Potency, µM (titrated, usually from 28.7 µM), for the others: at the top dose activity change, negative = inhibition, usual class: inhibitors | 320,000 tested, 6.9% active | AID 504834; also: % is scaled to controls: 0 for no effect and ±100 for the full control effect
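Two-generation exposure (96 h) targets delayed-death phenotype. Reporter parasites carrying integrated firefly luciferase, in red cells at 2% hematocrit and 0.05% parasitemia final, kept at 37 C, 5% CO2; luminescence loss indicates inhibition.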
Numbers without * were called inactive; [ ] = remark or other dose. A selection: hits, their analogues and other compounds. The true share with any hit is near 9.4%. Unless noted, calls follow the shape of the dose curve; as a rule, active = well fitted curve in the direction sought with a large enough effect; inconclusive = small, poorly fitted or top-dose-only effect, or another doubt; inactive = no such curve, though single readings can be large; an effect the other way counts as inactive or inconclusive. Potency is read from the fitted curve at half-maximal effect.

CCOC(=O)C1CCCN(C(=O)c2ccccc2NC(=O)C2=C(C)OCCS2)C1 (centres undefined) was read as Pf growth 48h inconclusive, SARS PLP yeast 11%, AMA1 RON2 block 4% and Pf growth 96h 4.1µM*.
For O=C(Nc1ccc(Cl)c(C(F)(F)F)c1)C1CCCN(S(=O)(=O)c2cnc[nH]2)C1 (centres undefined) the results were Pf growth 48h inconclusive, SARS PLP yeast -3%, AMA1 RON2 block -7% and Pf growth 96h 10µM*.
Screening Fc1ccc(CSc2ccc3nnc(-c4cccs4)n3n2)cc1 returned Pf growth 48h 11%, SARS PLP yeast 3%, AMA1 RON2 block -5% and Pf growth 96h inconclusive.
`COc1ccccc1NC(=O)/C(C#N)=C/c1cccn1C` gave AMA1 RON2 block -12%.
Screening COc1cc2ncnc(Nc3ccc(F)c(Cl)c3)c2cc1OCCCN1CCOCC1 returned Pf growth 48h 0.54µM*.
`COc1ccc(N(C(=O)c2csnn2)C(C(=O)NC2CCCC2)c2cccs2)cc1` (centres undefined) gave Pf growth 48h -9%, SARS PLP yeast -1%, AMA1 RON2 block 6% and Pf growth 96h 1.5µM*.
For CCCc1cc(=O)[nH]c(SCCc2ccccc2)n1 the results were Pf growth 48h 17%, SARS PLP yeast -5%, AMA1 RON2 block -5% and Pf growth 96h 9.3µM*.
`CCCc1ccc(C(O)c2ncc(-c3ccccc3C)[nH]2)cc1` (centres undefined) gave AMA1 RON2 block 2%.
`CC(C)CCC1(CCNC(C)c2cccs2)CCOC(C)(C)C1` (centres undefined) gave Pf growth 48h inconclusive, SARS PLP yeast 1%, AMA1 RON2 block -14% and Pf growth 96h 13µM*.
`CC(=O)c1ccc(NC(=O)C(C)OC(=O)C2CC(=O)N(c3ccc4c(c3)OCCO4)C2)cc1` (centres undefined) gave Pf growth 48h 6%, SARS PLP yeast -10%, AMA1 RON2 block 0% and Pf growth 96h 4%.
Screening C=CCOn1c(C)c(C(C)=O)c2c3no[n+]([O-])c3ccc21 returned Pf growth 48h -21%, SARS PLP yeast 0%, AMA1 RON2 block 11% and Pf growth 96h inconclusive.
NC(=Nc1ccccc1)Nc1ccccc1 was read as Pf growth 48h -1%, SARS PLP yeast 0%, AMA1 RON2 block -7% and Pf growth 96h inconclusive.
O=C(NC(=S)Nc1ccccc1N1CCCC1)c1ccc([N+](=O)[O-])cc1 was read as Pf growth 48h 22%, SARS PLP yeast inconclusive, AMA1 RON2 block -14%[2.32 µM] and Pf growth 96h inconclusive.
For Cc1ccc(C2(c3ccccc3)NC(=O)N(CC(=O)NCc3ccco3)C2=O)cc1C (centres undefined) the results were Pf growth 48h inconclusive, SARS PLP yeast 4%, AMA1 RON2 block -7% and Pf growth 96h 5.9µM*.
CCOc1ccc(CN2CCNC(=O)C2CC(=O)NCCc2ccccn2)cc1 (centres undefined) was read as Pf growth 48h 11%, SARS PLP yeast -1%, AMA1 RON2 block 31% and Pf growth 96h 31%.
COc1ccc(N2C(=O)CSC23C(=O)N(CC(=O)NC2CCCC2)c2ccccc23)cc1 (centres undefined) was read as Pf growth 48h -5%, SARS PLP yeast 2%, AMA1 RON2 block -6% and Pf growth 96h 8.3µM*.
`CC(C)(C)OC(=O)[C@H](Cc1ccccc1)NC(=O)c1nc[nH]c1C(=O)N1CCN(C(=O)OC(C)(C)C)CC1` gave Pf growth 48h inconclusive, SARS PLP yeast 0%, AMA1 RON2 block 72% and Pf growth 96h 9.3µM*.
Screening CC1=C[C@@H](O)CC(C)(C)[C@@H]1/C=C/C(C)=C/C=C/C(C)=C/C=C/C=C(C)/C=C/C=C(C)/C=C/C1=C(C)C[C@H](O)CC1(C)C returned Pf growth 48h inconclusive and Pf growth 96h 4.3µM*.
Screening O=C(c1ccoc1)N1CCC2(CC1)Oc1ccc(F)cc1C(=O)C21CC(c2cccnc2)=NO1 (centres undefined) returned Pf growth 48h inconclusive, SARS PLP yeast -1%, AMA1 RON2 block -1% and Pf growth 96h inconclusive.
COc1ccc(OC)c(C(=O)N2CCC(C(=O)c3ccc(F)cc3)CC2)c1 was read as Pf growth 48h -16%, SARS PLP yeast 25%, AMA1 RON2 block 5% and Pf growth 96h 9.3µM*.
For CC1(C)Cc2c(c(-c3ccco3)nc3sc4c(NCC5CCCO5)ncnc4c23)CO1 (centres undefined) the results were Pf growth 48h -2%, SARS PLP yeast 23%, AMA1 RON2 block 6% and Pf growth 96h inconclusive.
`COc1ccc(OC)c(N=c2ssnc2Cl)c1` gave Pf growth 48h 22%, SARS PLP yeast 0%, AMA1 RON2 block -3% and Pf growth 96h 1.7µM*.
For Cc1cccc(Nc2nc(N)nc(CN3CCN(C)CC3)n2)c1 the results were Pf growth 48h 16%, SARS PLP yeast 15% and AMA1 RON2 block 4%.
COc1ccccc1N1CCN(C(=O)c2c(-c3ccccc3)noc2C)CC1 was read as Pf growth 48h -8%, SARS PLP yeast -3%, AMA1 RON2 block -1% and Pf growth 96h inconclusive.
CN1C(=O)c2cccc3c(S(=O)(=O)Nc4ccccc4F)ccc1c23 was read as Pf growth 48h -1%, SARS PLP yeast 0%, AMA1 RON2 block -14% and Pf growth 96h 36%.
COc1cccc(-c2nc(C(=O)NCCCN3CCOCC3)cc3c2[nH]c2ccccc23)c1 was read as Pf growth 48h 13µM*, SARS PLP yeast -6%, AMA1 RON2 block -20% and Pf growth 96h 8.3µM*.
Screening Cc1ccc2nc3c(cc(C(=O)NCc4ccccc4)c(=N)n3CCCn3ccnc3)c(=O)n2c1 returned AMA1 RON2 block 3%.
CC(C)=CCOc1ccc2c(C)c(CC(=O)N3C[C@H]4C[C@@H](C3)c3cccc(=O)n3C4)c(=O)oc2c1C was read as Pf growth 48h inconclusive, SARS PLP yeast 4%, AMA1 RON2 block 5% and Pf growth 96h 9.3µM*.
`O=C(CSc1nnc(NC(=O)c2ccccc2C(=O)O)s1)Nc1ccccc1Cl` gave Pf growth 48h -27%, SARS PLP yeast -1%, AMA1 RON2 block -4% and Pf growth 96h 13µM*.
COc1ccc(C(=O)Nc2cc(OC)c(Cl)cc2OC)cc1 was read as Pf growth 48h 10%, SARS PLP yeast -2%, AMA1 RON2 block -1% and Pf growth 96h 5.2µM*.
Screening CCn1c(SCC(=O)N2CCCC2)nnc1-c1ccc(S(=O)(=O)N2CCCCCC2)cc1 returned Pf growth 48h 9.3µM*, SARS PLP yeast 1%, AMA1 RON2 block -4% and Pf growth 96h inconclusive.
`CCc1nc2ccccc2nc1N1CCN(S(=O)(=O)c2c(C)cc(Cl)cc2C)CC1` gave Pf growth 48h -11%, SARS PLP yeast 1%, AMA1 RON2 block 2% and Pf growth 96h -6%.
For NC(=O)c1ccsc1NC(=O)CSc1ncnc2sccc12 the results were SARS PLP yeast 3% and AMA1 RON2 block 8%.
For Nc1nc(-c2ccc(S(=O)(=O)N3CCCCC3)cc2)cs1 the results were Pf growth 48h inconclusive, SARS PLP yeast 1%, AMA1 RON2 block -4% and Pf growth 96h 13µM*.
